Test results: the supplement of paper PMC12494721
Counter-ions that a name gives are not always drawn.

Legend:
Details in all cases: incubation time: 27 h, anaerobic, 37 °C;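 for the amine columns active = adjusted P below 0.05 in both replicates with a change the same way and a mean fold change under 0.8 or over 1.25; inactive = the rest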
[1] = test system: Clostridium sporogenes DSM 1664; experiment: growth (OD595) fold change vs plate DMSO controls (fold change (ratio)); higher = more growth
Outline: (§1)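 Growth is expressed as the fold change relative to the median of the DMSO control wells on each plate. Cultures in mGAM were grown anaerobically in 96-well plates for 27 h at 37 °C, shaken, and read at 595 nm. Readings were blank-subtracted, corrected for compound background with 20 µM compound solutions in water, and converted to OD with a calibration factor of 5. Fold changes above 1.5 were set to NA, and each value is the mean of 2 biological replicates.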

[2] = test system: Escherichia coli IAI1; experiment: as above
Outline: as §1

[3] = test system: Klebsiella aerogenes DSM 30053; experiment: as above
Outline: as §1

[4] = test system: Ruminococcus gnavus DSM 108212; experiment: as above
Outline: as §1

[5] = test system: Klebsiella aerogenes DSM 30053; experiment: fold change of Histamine concentration vs plate DMSO controls (fold change (ratio)); higher = more amine produced, active = hit call of the paper (significant change in both replicates, either direction)
Outline: (§2)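 Using LC–triple-quadrupole MS with dynamic MRM, amines were quantified against external calibration curves and corrected for drift within each batch. Samples were whole anaerobic mGAM cultures of four gut strains, grown 27 h at 37 °C from OD 0.1 before 1:1 dilution, extracted with cold acetonitrile/methanol containing 0.1% formic acid and centrifuged. Compounds were present at 20 µM final (sweeteners at 50 µM final). The numbers are fold changes versus plate DMSO controls, each the mean of 2 biological replicates.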

[6] = test system: Clostridium sporogenes DSM 1664; experiment: fold change of Tryptamine concentration vs plate DMSO controls (fold change (ratio)); higher = more amine produced, active = hit call of the paper (significant change in both replicates, either direction)
Outline: as §2

[7] = test system: Ruminococcus gnavus DSM 108212; experiment: as above
Outline: as §2

[8] = test system: Escherichia coli IAI1; experiment: fold change of Putrescine concentration vs plate DMSO controls (fold change (ratio)); higher = more amine produced, active = hit call of the paper (significant change in both replicates, either direction)
Outline: as §2

[9] = test system: Klebsiella aerogenes DSM 30053; experiment: as above
Outline: as §2

[10] = test system: Escherichia coli IAI1; experiment: fold change of Cadaverine concentration vs plate DMSO controls (fold change (ratio)); higher = more amine produced, active = hit call of the paper (significant change in both replicates, either direction)
Outline: as §2

[11] = test system: Klebsiella aerogenes DSM 30053; experiment: as above
Outline: as §2

[12] = test system: Ruminococcus gnavus DSM 108212; experiment: fold change of 2-Phenylethylamine concentration vs plate DMSO controls (fold change (ratio)); higher = more amine produced, active = hit call of the paper (significant change in both replicates, either direction)
Outline: as §2

SMILES | growth [1] | growth [2] | growth [3] | growth [4] | fold change of Histamine concentration [5] | fold change of Tryptamine concentration [6] | fold change of Tryptamine concentration [7] | fold change of Putrescine concentration [8] | fold change of Putrescine concentration [9] | fold change of Cadaverine concentration [10] | fold change of Cadaverine concentration [11] | fold change of 2-Phenylethylamine concentration [12]
Cc1cnc(C(=O)O)c[n+]1[O-] [Acipimox] (20 µM) | 1.05 | 0.996 | 1.27 | 0.959 | 0.874 (inactive) | 0.952 (inactive) | 1 (inactive) | 1.01 (inactive) | 0.998 (inactive) | 1.03 (inactive) | 1.03 (inactive) | 1.03 (inactive)
Cn1nnc2c(C(N)=O)ncn2c1=O [Temozolomide] (20 µM) | 1.09 | 0.982 | 0.992 | 1.23 | 0.956 (inactive) | 0.977 (inactive) | 1.02 (inactive) | 1 (inactive) | 0.989 (inactive) | 1.02 (inactive) | 0.998 (inactive) | 1.01 (inactive)
COc1c(N2CCNC(C)C2)c(F)cc2c(=O)c(C(=O)O)cn(C3CC3)c12 (stereo not given) [Gatifloxacin] (20 µM) | 0.0115 | 0.0496 | 0.235 | 0.0125 | 0.285 (active) | 0.0452 (active) | 0.226 (active) | 0.888 (inactive) | 1.02 (inactive) | 0.264 (active) | 0.97 (inactive) | 0.226 (active)
CCN(CC)C(=O)c1ccc(O)c(OC)c1 [Ethamivan] (20 µM) | 1.12 | 1.02 | 1.05 | 0.873 | 0.973 (inactive) | 1.02 (inactive) | 1.04 (inactive) | 1.02 (inactive) | 1.02 (inactive) | 1.01 (inactive) | 1.01 (inactive) | 1.05 (inactive)
CC(C)[C@H](N)C(=O)OCCOCn1cnc2c(=O)nc(N)[nH]c21 [Valacyclovir hydrochloride] (20 µM) | 1.06 | 0.958 | 0.98 | 0.538 | 1.09 (inactive) | 0.989 (inactive) | 1.02 (inactive) | 0.954 (inactive) | 1.03 (inactive) | 0.987 (inactive) | 0.999 (inactive) | 0.997 (inactive)
Nc1ccc(S(=O)(=O)Nc2ccnn2-c2ccccc2)cc1 [Sulfaphenazole] (20 µM) | 1.01 | 1.11 | 1.04 | 1.11 | 0.99 (inactive) | 0.977 (inactive) | 0.994 (inactive) | 1.04 (inactive) | 1.03 (inactive) | 1.04 (inactive) | 1.02 (inactive) | 0.95 (inactive)
Cc1ccc(C(C)NC(=O)[C@@H](NC(=O)OC(C)C)C(C)C)cc1 (stereo not given in full) (20 µM) | 1.07 | 1.02 | 1.04 | 0.999 | 1.02 (inactive) | 1.02 (inactive) | 1.03 (inactive) | 0.974 (inactive) | 1 (inactive) | 1.03 (inactive) | 1.02 (inactive) | 1.07 (inactive)
C[N+]1(C)CCC(=C(c2ccccc2)c2ccccc2)CC1 [Diphemanil methylsulfate] (20 µM) | 1.04 | 1.02 | 1.07 | 0.984 | 0.94 (inactive) | 1.17 (inactive) | 1.01 (inactive) | 0.958 (inactive) | 0.962 (inactive) | 1.02 (inactive) | 1.02 (inactive) | 1.06 (inactive)
CN(C)CC/C=C1\c2ccccc2CSc2ccccc21 [Dosulepin hydrochloride] (20 µM) | 1.07 | 0.99 | 0.968 | 0.844 | 0.887 (inactive) | 1.17 (inactive) | 0.961 (inactive) | 1.03 (inactive) | 0.941 (inactive) | 1.01 (inactive) | 1.06 (inactive) | 0.952 (inactive)
Cc1c(O)c(=O)ccn1C [Deferiprone] (20 µM) | 1 | 0.999 | 1.04 | 1.06 | 1.03 (inactive) | 1.05 (inactive) | 1.02 (inactive) | 1 (inactive) | 1.01 (inactive) | 1.03 (inactive) | 0.999 (inactive) | 1 (inactive)
CN(CCCN1c2ccccc2CCc2ccccc21)CC(=O)c1ccc(Cl)cc1 [Lofepramine] (20 µM) | 1.02 | 0.937 | 1.02 | 1.2 | 0.986 (inactive) | 1.04 (inactive) | 0.891 (inactive) | 1.01 (inactive) | 1.03 (inactive) | 0.989 (inactive) | 0.999 (inactive) | 0.851 (inactive)
Nc1nc(=O)n([C@@H]2CS[C@H](CO)O2)cc1F [(-) Emtricitabine] (20 µM) | 1.11 | 0.995 | 0.981 | 1.12 | 1.01 (inactive) | 1.03 (inactive) | 1.03 (inactive) | 1.01 (inactive) | 0.985 (inactive) | 0.996 (inactive) | 0.991 (inactive) | 1.06 (inactive)
Cc1cc(C(=O)NNCc2ccccc2)no1 [Isocarboxazid] (20 µM) | 1.17 | 1.04 | 1.18 | 0.995 | 0.915 (inactive) | 1.09 (inactive) | 1.07 (inactive) | 1.05 (inactive) | 0.987 (inactive) | 0.983 (inactive) | 1.02 (inactive) | 1.09 (inactive)
C=C1C[C@H]2[C@@H]3C=C(C)C4=CC(=O)CC[C@]4(C)[C@H]3CC[C@]2(C)[C@@]1(OC(C)=O)C(C)=O [Melengestrol acetate] (20 µM) | 1.17 | 1.07 | 1.07 | 1.04 | 1.03 (inactive) | 1 (inactive) | 1.03 (inactive) | 1.02 (inactive) | 1 (inactive) | 1.02 (inactive) | 0.995 (inactive) | 1.05 (inactive)
COc1ccc2[nH]cc(CCNC(C)=O)c2c1 [Melatonin] (20 µM) | 0.916 | 0.932 | 1.06 | 0.789 | 0.94 (inactive) | 1.03 (inactive) | 1.01 (inactive) | 0.98 (inactive) | 0.999 (inactive) | 0.999 (inactive) | 1 (inactive) | 0.98 (inactive)
NCCNCCNCCNCCN [Tetraethylenepentamine pentahydrochloride] (20 µM) | 1 | 1.1 | 1.02 | 0.923 | 1 (inactive) | 1.03 (inactive) | 0.952 (inactive) | 1.07 (inactive) | 0.994 (inactive) | 0.955 (inactive) | 0.994 (inactive) | 0.967 (inactive)
CCCSc1ccc2[nH]c(NC(=O)OC)nc2c1 [Albendazole] (20 µM) | 0.989 | 1.01 | 1.05 | 0.661 | 1.09 (inactive) | 0.961 (inactive) | 1.07 (inactive) | 1.01 (inactive) | 1.02 (inactive) | 0.982 (inactive) | 1.01 (inactive) | 1.13 (inactive)
CCOc1nc2cccc(C(=O)O)c2n1Cc1ccc(-c2ccccc2-c2nnn[nH]2)cc1 [Candesartan] (20 µM) | 1.16 | 0.982 | 1.01 | 1.19 | 0.965 (inactive) | 1.04 (inactive) | 0.975 (inactive) | 0.981 (inactive) | 1 (inactive) | 1.03 (inactive) | 1.01 (inactive) | 0.947 (inactive)
CN1CCCN=C1/C=C/c1cccc(O)c1 [Oxantel pamoate] (20 µM) | 1.1 | 1.04 | 1.03 | 0.853 | 0.924 (inactive) | 1.05 (inactive) | 1.06 (inactive) | 1.03 (inactive) | 0.967 (inactive) | 1.01 (inactive) | 1.01 (inactive) | 1.08 (inactive)
NS(=O)(=O)c1cc(C(=O)O)cc(N2CCCC2)c1Oc1ccccc1 [Piretanide] (20 µM) | 1.09 | 0.987 | 0.997 | 0.955 | 1.01 (inactive) | 1.11 (inactive) | 1.1 (inactive) | 0.974 (inactive) | 1.04 (inactive) | 1.06 (inactive) | 1.08 (inactive) | 1.23 (inactive)
O=C(O)c1ccccc1Nc1cc(Cl)ccc1C(=O)O [Lobenzarit disodium] (20 µM) | 0.929 | 1 | 1.02 | 1.08 | 1.02 (inactive) | 1.07 (inactive) | 0.976 (inactive) | 0.987 (inactive) | 0.994 (inactive) | 0.932 (inactive) | 1 (inactive) | 1.01 (inactive)
CO[C@@H]1[C@@H](OC(N)=O)[C@@H](O)[C@H](Oc2ccc3c(O)c(NC(=O)c4ccc(O)c(CC=C(C)C)c4)c(=O)oc3c2C)OC1(C)C [Novobiocin sodium salt] (20 µM) | 1.07 | 0.922 | 0.747 | 0.338 | 0.858 (inactive) | 0.754 (inactive) | 0.176 (active) | 1.18 (inactive) | 0.986 (inactive) | 1.04 (inactive) | 1 (inactive) | 0.208 (active)
C[C@@H](O)[C@H]1C(=O)N2C(C(=O)O)=C(SCCNC=N)C[C@H]12 [Imipenem] (20 µM) | 0.318 | 1.08 | 0.85 | 0.0868 | 0.772 (inactive) | 0.0417 (active) | 0.0408 (active) | 0.971 (inactive) | 1.03 (inactive) | 1.65 (active) | 1 (inactive) | 0.0463 (active)
CNCCC(Oc1ccccc1OC)c1ccccc1 (stereo not given) [Nisoxetine hydrochloride] (20 µM) | 0.994 | 0.74 | 0.914 | 0.975 | 1.02 (inactive) | 0.993 (inactive) | 1.01 (inactive) | 0.707 (inactive) | 0.978 (inactive) | 1.18 (inactive) | 0.983 (inactive) | 0.92 (inactive)
NC(N)=Nc1nc(CSCCN/C=N/S(=O)(=O)c2ccc(Br)cc2)cs1 [Ebrotidine] (20 µM) | 1.02 | 1.02 | 0.989 | 1.02 | 1.03 (inactive) | 0.91 (inactive) | 0.836 (inactive) | 0.974 (inactive) | 0.991 (inactive) | 1.06 (inactive) | 1.01 (inactive) | 0.887 (inactive)
